# Measurements: the supplement of paper PMC4022240
# ± gives the standard deviation.
# T1: HaloTag-ATRX ADD domain (163-292)
# T1 chain: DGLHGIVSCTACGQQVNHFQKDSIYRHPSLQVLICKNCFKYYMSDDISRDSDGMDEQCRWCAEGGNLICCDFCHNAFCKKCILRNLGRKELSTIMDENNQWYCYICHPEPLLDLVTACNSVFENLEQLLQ
# What was measured:
# Assay in all cases: peptide microarray binding signal (635 nm), min-max normalized on array (fraction of array maximum); higher = stronger binding
# [1] = molecular target: T1, HaloTag-ATRX ADD domain (163-292)
# Summary of the method: (§1)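 An Axon GenePix 4000B scanned the arrays at 635 nm for signal and at 532 nm to catch misprints. Those arrays held histone 13-mer peptide–cellulose conjugates printed in triplicate on nitrocellulose with a Cy3 tracer, blocked overnight at 4°C and probed for 1 h at 4°C with biotin-labelled HaloTag reader fusions (10 nM to 1 μM) plus streptavidin-Alexa Fluor 647 or with rabbit histone antibodies (1:10,000 to 1:2,000) plus anti-rabbit Alexa 647. Each binding signal is a triplicate-spot mean intensity, scaled min-max within its library.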
# [2] = molecular target: HaloTag-ING2 PHD (mouse Ing2 200-280)
# Summary of the method: as §1
# [3] = molecular target: anti-H3K4me3 antibody ab8580
# Summary of the method: as §1
# [4] = molecular target: anti-H3K9me3 antibody ab8898
# Summary of the method: as §1
# [5] = peptide region: H3 30-42, peptide modifications: H3K36me2 H3K37me2, binder concentration: 1:2,000 dilution
# [6] = peptide region: H3 30-42, peptide modifications: H3K36me2 H3K37me2, binder concentration: 1:10,000 dilution
# [7] = peptide region: H3 20-32, peptide modifications: H3T22ph H3K23me3, binder concentration: 1:2,000 dilution
# [8] = peptide region: H3 20-32, peptide modifications: H3T22ph H3K23me3, binder concentration: 1:10,000 dilution
# [9] = peptide region: H3 30-42, peptide modifications: H3K36me1 H3K37ac, binder concentration: 1:2,000 dilution
# [10] = peptide region: H3 30-42, peptide modifications: H3K36me1 H3K37ac, binder concentration: 1:10,000 dilution
# [11] = peptide region: H3 30-42, peptide modifications: H3K36me1 H3K37me1, binder concentration: 1:2,000 dilution
# [12] = peptide region: H3 30-42, peptide modifications: H3K36me1 H3K37me1, binder concentration: 1:10,000 dilution
# [13] = peptide region: H3 30-42, peptide modifications: H3K36me3 H3K37ac, binder concentration: 1:2,000 dilution
# [14] = peptide region: H3 30-42, peptide modifications: H3K36me3 H3K37ac, binder concentration: 1:10,000 dilution
binder,measurement,setting,value
PATGGVKKPHRYR [H3 30-42 P A T G G V Kme2 Kme2 P H R Y R],peptide microarray binding signal,"[1]; peptide region: H3 30-42, peptide modifications: H3K36me2 H3K37me2, binder concentration: 50 nM",0.00185 ± 1.5e-05
same,peptide microarray binding signal,"[1]; peptide region: H3 30-42, peptide modifications: H3K36me2 H3K37me2, binder concentration: 500 nM",0.00476 ± 0.00025
same,peptide microarray binding signal,"[2]; peptide region: H3 30-42, peptide modifications: H3K36me2 H3K37me2, binder concentration: 10 nM",0.00501 ± 0.00021
same,peptide microarray binding signal,"[2]; peptide region: H3 30-42, peptide modifications: H3K36me2 H3K37me2, binder concentration: 100 nM",0.00227 ± 0.00036
same,peptide microarray binding signal,[3]; [5],0.000396 ± 7e-06
same,peptide microarray binding signal,[3]; [6],0.000799 ± 5.8e-05
same,peptide microarray binding signal,[4]; [5],0.00267 ± 8.5e-05
same,peptide microarray binding signal,[4]; [6],0.00104 ± 2.8e-05
LATKAARKSAPAT [H3 20-32 L A Tph Kme3 A A R K S A P A T],peptide microarray binding signal,"[1]; peptide region: H3 20-32, peptide modifications: H3T22ph H3K23me3, binder concentration: 50 nM",0.00577 ± 0.00039
same,peptide microarray binding signal,"[1]; peptide region: H3 20-32, peptide modifications: H3T22ph H3K23me3, binder concentration: 500 nM",0.0105 ± 0.00049
same,peptide microarray binding signal,"[2]; peptide region: H3 20-32, peptide modifications: H3T22ph H3K23me3, binder concentration: 10 nM",0.0219 ± 0.0024
same,peptide microarray binding signal,"[2]; peptide region: H3 20-32, peptide modifications: H3T22ph H3K23me3, binder concentration: 100 nM",0.026 ± 0.0027
same,peptide microarray binding signal,[3]; [7],0.0775 ± 0.0084
same,peptide microarray binding signal,[3]; [8],0.0633 ± 0.0092
same,peptide microarray binding signal,[4]; [7],0.0523 ± 0.0034
same,peptide microarray binding signal,[4]; [8],0.0244 ± 0.0027
PATGGVKKPHRYR [H3 30-42 P A T G G V Kme Kac P H R Y R],peptide microarray binding signal,"[1]; peptide region: H3 30-42, peptide modifications: H3K36me1 H3K37ac, binder concentration: 50 nM",0.00263 ± 0.00011
same,peptide microarray binding signal,"[1]; peptide region: H3 30-42, peptide modifications: H3K36me1 H3K37ac, binder concentration: 500 nM",0.0039 ± 5.6e-05
same,peptide microarray binding signal,"[2]; peptide region: H3 30-42, peptide modifications: H3K36me1 H3K37ac, binder concentration: 10 nM",0.00298 ± 3.3e-05
same,peptide microarray binding signal,"[2]; peptide region: H3 30-42, peptide modifications: H3K36me1 H3K37ac, binder concentration: 100 nM",0.00354 ± 8.3e-05
same,peptide microarray binding signal,[3]; [9],0.00145 ± 6.2e-05
same,peptide microarray binding signal,[3]; [10],0.00137 ± 5.4e-05
same,peptide microarray binding signal,[4]; [9],0.00163 ± 7.6e-05
same,peptide microarray binding signal,[4]; [10],0.00127 ± 2.5e-05
PATGGVKKPHRYR [H3 30-42 P A T G G V Kme Kme P H R Y R],peptide microarray binding signal,"[1]; peptide region: H3 30-42, peptide modifications: H3K36me1 H3K37me1, binder concentration: 50 nM",0.00245 ± 4.3e-05
same,peptide microarray binding signal,"[1]; peptide region: H3 30-42, peptide modifications: H3K36me1 H3K37me1, binder concentration: 500 nM",0.0039 ± 0.00015
same,peptide microarray binding signal,"[2]; peptide region: H3 30-42, peptide modifications: H3K36me1 H3K37me1, binder concentration: 10 nM",0.00424 ± 0.00021
same,peptide microarray binding signal,"[2]; peptide region: H3 30-42, peptide modifications: H3K36me1 H3K37me1, binder concentration: 100 nM",0.000496 ± 9.7e-06
same,peptide microarray binding signal,[3]; [11],0.000189 ± 2e-06
same,peptide microarray binding signal,[3]; [12],0.00559 ± 0.0011
same,peptide microarray binding signal,[4]; [11],0.00157 ± 0.00052
same,peptide microarray binding signal,[4]; [12],0.00254 ± 0.00014
PATGGVKKPHRYR [H3 30-42 P A T G G V Kme3 Kac P H R Y R],peptide microarray binding signal,"[1]; peptide region: H3 30-42, peptide modifications: H3K36me3 H3K37ac, binder concentration: 50 nM",0.00197 ± 6.4e-05
same,peptide microarray binding signal,"[1]; peptide region: H3 30-42, peptide modifications: H3K36me3 H3K37ac, binder concentration: 500 nM",0.00643 ± 0.0006
same,peptide microarray binding signal,"[2]; peptide region: H3 30-42, peptide modifications: H3K36me3 H3K37ac, binder concentration: 10 nM",0.00603 ± 7.6e-05
same,peptide microarray binding signal,"[2]; peptide region: H3 30-42, peptide modifications: H3K36me3 H3K37ac, binder concentration: 100 nM",0.00128 ± 0.00011
same,peptide microarray binding signal,[3]; [13],0.000566 ± 6.2e-05
same,peptide microarray binding signal,[3]; [14],0.00856 ± 0.0042
same,peptide microarray binding signal,[4]; [13],0.0143 ± 0.0012
same,peptide microarray binding signal,[4]; [14],0.00617 ± 0.0014
